Measurements as given in PubChem BioAssay AID1276 (Columbia University Molecular Screening Center, 2008).
Screen size: about 190,000 compounds; about 2,000 (1.1%) were called active. The full list was thinned out, with actives kept by preference. Values without a mark were called inactive.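 The calls were made as follows: active = activation above a set limit, based on mean plus 3 SD of controls (cut at about 140% in these data); inconclusive = one replicate above the limit, the other below; inactive = the rest.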

experiment: activators of APP 5'UTR luciferase reporter, primary screen, SH-SY5Y cells (AID 1276); details: SH-SY5Y APP 5'UTR luciferase reporter, luminescence; at 2 µM; stronger effect = higher value; zero percent = DMSO vehicle wells

Row | SMILES | activation
1 | NC(=O)COC(=O)/C=C/c1ccc2ccccc2n1 | 2.32%
2 | CCc1nnc(NC(=O)CCC(=O)O)s1 | 11.8%
3 | COc1ccc(-c2nnc3ccc(SCc4ccccc4)nn23)cc1 | -7.22%
4 | C/C(=N\Nc1ncc(Cl)cc1Cl)c1ccc(S(=O)(=O)NCc2ccco2)cc1 | 100%
5 | CSc1ncccc1C(=O)Nc1nc2ccc(F)cc2s1 | 52.4%
6 | CCC(=O)NC(=Nc1nc2ccccc2s1)NC(=O)CC | 147% (active)
7 | CCOc1ccc(C(=O)NC(=S)Nc2ccc(N3CCOCC3)c(Cl)c2)cc1[N+](=O)[O-] | -10.7%
8 | CC1CN(C(=S)SCC(=O)c2ccccc2)CC(C)O1 (stereo not given) | -2.53%
9 | COc1ccc(CCNc2nc(-c3cccc(NC(C)=O)c3)cs2)cc1OC | 13%
10 | Cc1ccc(-c2csc(NNC(=O)c3ccccc3)n2)cc1 | 3.5%
11 | Cc1ccnc(NC(=O)c2ccoc2C)c1 | 33.5%
12 | CNC(=S)N1N=C(c2ccccc2)CC1c1ccc(Br)cc1 (stereo not given) | 16.3%
13 | COC(=O)c1ccc(NC(=O)c2ccco2)cc1 | 120%
14 | COC(=O)c1sc(NC(=O)c2ccc(OC)cc2OC)nc1C | 137% (active)
15 | Cc1ccc(NC(=S)N2CCN(c3ncccn3)CC2)cc1C | 2.51%
16 | Cc1cccc(NC(=O)/C=C/c2ccc3c(c2)OCO3)n1 | 118%
17 | CC1Cc2ccccc2N1C(=O)CSc1nnc(C2CC2)n1C (stereo not given) | 23.3%
18 | C/C(=N\Nc1nc(Nc2ccccc2)nc(N2CCOCC2)n1)c1cccs1 | -7.91%
19 | COC(=O)c1c(NC(C)=O)sc(C(=O)Nc2ccccc2OC)c1C | 2.59%
20 | O=C(Nc1ccc(Cl)cn1)c1ccc2c(c1)OCCO2 | 199% (active)
21 | O=C(CSc1ccc([N+](=O)[O-])cn1)Nc1ccc(N2CCOCC2)c(Cl)c1 | -13%
22 | CC(C)C(=O)OCC(=O)Nc1ccc2c(c1)CCC2 | 5.67%
23 | Cc1ccc(C(=O)OCc2nc(N)nc(Nc3ccccc3C)n2)cc1 | -2.39%
24 | O=C(Nc1ccc2sc3ccccc3c(=O)c2c1)c1ccccc1Cl | 221% (active)
25 | O=S(=O)(NCC1CCCO1)c1cnc(Cl)c(Cl)c1 (stereo not given) | 1.68%

Row | SMILES | activation
26 | COc1cccc(-n2c(=S)[nH]c3c(oc4ccccc43)c2=O)c1 | 23%
27 | CCC(C)NCC(=O)Nc1ccc([N+](=O)[O-])cc1C(=O)Nc1ccccc1F (stereo not given) | -0.05%
28 | Cc1nc(SCC(=O)Nc2cc(C)on2)c2c3c(sc2n1)CCCC3 | -10.6%
29 | CCc1ccc(NC2Nc3cc(C)nn3S2)cc1 (stereo not given) | 166% (active)
30 | COc1cccc(/C=C/c2ccc3ccccc3n2)c1OC(C)=O | 131%
31 | Fc1ccc2nc(N3CCCCC3)sc2c1 | 112%
32 | Cc1ccc(NC(=O)CCC(=O)N/N=C/c2ccco2)c(C)c1 | 8.01%
33 | Clc1ncn(CCOc2ccccc2)c1Cl | -15.2%
34 | N/C(=N\OC(=O)Cc1ccc([N+](=O)[O-])cc1)c1ccccn1 | 60.6%
35 | O=C(NCCc1ccccc1)c1ccc(OCCOc2ccccc2)cc1 | 4.18%
36 | O=C1CCCc2c1nc(-c1cccc(Cl)c1)n2O | -94.3%
37 | CCCC1(C(=O)OC)NC(c2ccco2)C2C(=O)N(C)C(=O)C21 (stereo not given) | 9.69%
38 | Cc1cccc(-n2c(O)c(C=Nc3ccccc3N)c(=O)[nH]c2=O)c1 | 148% (active)
39 | Cn1nnc2cc(C(=O)NCCC3=CCCCC3)ccc21 | 174% (active)
40 | CCOc1ccc(-c2nnc(-c3ccco3)o2)cc1 | 147% (active)
41 | O=C(Nc1nc2ccc([N+](=O)[O-])cc2s1)c1ccc(S(=O)(=O)N2CCCc3ccccc32)cc1 | 2.11%
42 | CC(Nc1ccccc1)c1cccnc1 (stereo not given) | -12.4%
43 | COc1cc(SC)ccc1C(=O)Nc1cc(C)ccn1 | 220% (active)
44 | O=C(Nc1cccc(Cl)c1N1CCOCC1)c1ccc2c(c1)OCCO2 | 12.9%
45 | CSCCC(Nc1nc2ccccc2s1)C(=O)O (stereo not given) | -7.07%
46 | CC(=O)Nc1cccc(-c2csc(Nc3cccc(C)n3)n2)c1 | 177% (active)
47 | CCOc1ccccc1N1CCN(C(=S)Nc2ccc(S(N)(=O)=O)cc2)CC1 | 11.8%
48 | Cc1cc(C)c2nc(SCC(=O)N(C)C3CCS(=O)(=O)C3)cc(C)c2c1 (stereo not given) | 11.6%
49 | C=CCN(C(=O)Nc1ccc2oc(C)nc2c1)c1ccccc1 | 11.6%
50 | CCOCCCNC(=O)C(=O)NCCCOCC | -1.33%
